Data as given in PubChem BioAssay.
Unmarked numbers belong to inactive results. How the calls were made is not given here.

Tested on: Aerobactin synthetase IucA (Klebsiella pneumoniae, hypervirulent)
Assay: biochemical IucA inhibition screen of LOPAC library by absorbance (AID 1346212);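 further: 100% = no compound wells and 0% = no enzyme wells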
Conditions: IucA enzyme assay, absorbance (OD) readout; active compounds read low;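 tested at 8 µM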

SMILES | remaining activity
c1ccc(CN2CCC3(CCCc4ccccc43)CC2)cc1 | 103%
[N-]=[N+]=Nc1ccc(C(=O)CSC[C@H](NC(=O)CC[C@H](N)C(=O)O)C(=O)NCC(=O)O)cc1 | 116%
COc1[nH]c2ccc(F)cc2c1C(=O)OCC1CCN(CCNS(C)(=O)=O)CC1 | 124%
CO/N=C(\C(=O)N[C@@H]1C(=O)N2C(C(=O)O)=C(COC(C)=O)CS[C@H]12)c1csc(N)n1 (stereo in doubt) | 123%
O=c1cc(N2CCOCC2)oc2c(-c3ccccc3)cccc12 | 110%
CC(C)Cc1ccc([C@H](C)C(=O)O)cc1 | 111%
COc1cccc(OC)c1OCCNCC1CSc2ccccc2O1 (stereo not drawn) | 114%
N#CC(C#N)=C(N)/C(C#N)=C/c1ccc(O)cc1 | 117%
CCCn1c(=O)[nH]c(=O)c2[nH]cnc21 | 103%
O=c1[nH]ccc2c(O)cccc12 | 117%
O=c1oc(Cl)c(Cl)c2ccccc12 | 92.9%
CC(COc1ccc(/C=C/c2ccccc2)cc1)[N+](C)(C)C (stereo not drawn) | 104%
Oc1ccc(Cn2cc[nH]c2=S)cc1 | 102%
CCOC(=O)C12CC1/C(=N\O)c1ccccc1O2 (stereo not drawn) | 108%
O=Nc1c(-c2c(O)[nH]c3cc(Br)ccc23)[nH]c2ccccc12 | 113%
COc1ccc(/C=C/C(=O)Nc2ccccc2C(=O)O)cc1OC | 92.2%
CN(C)c1ccc(/C=C2\C(=O)Nc3ccccc32)cc1 | 95.7%
CN(C)CCCO[C@@H]1[C@H]2OC(C)(C)O[C@H]2O[C@@H]1[C@H](O)CO | 113%
NC(=O)C(=O)O | 121%
CC(=O)O[C@]1(C(C)=O)CC[C@H]2[C@@H]3C=C(Cl)C4=CC(=O)[C@@H]5C[C@@H]5[C@]4(C)[C@H]3CC[C@@]21C | 95.7%
CN1CCc2ccccc2Cc2[nH]c3ccccc3c2CC1 | 107%
NC[C@@H]1O[C@H](C23CC4CC(CC(C4)C2)C3)Cc2c1ccc(O)c2O | 111%
COc1cc(-c2ccc(=O)[nH]n2)ccc1OC(F)F | 119%
